# TDP1 inh: TDP1 (human) enzyme inhibition; recombinant TDP1, AlphaScreen DNA substrate cleavage; Potency, µM (series often up to 130 µM), without a hit: top-dose activity change, negative = inhibition, actives largely listed as inhibitors; 350,000 compounds, 0.28% hits; AID 485290; note: potency is the fitted concentration of half-maximal effect; nearly all actives have a fitted effect of over 40% in size
# Target sequence (Q9NUW8 whole entry, looked up): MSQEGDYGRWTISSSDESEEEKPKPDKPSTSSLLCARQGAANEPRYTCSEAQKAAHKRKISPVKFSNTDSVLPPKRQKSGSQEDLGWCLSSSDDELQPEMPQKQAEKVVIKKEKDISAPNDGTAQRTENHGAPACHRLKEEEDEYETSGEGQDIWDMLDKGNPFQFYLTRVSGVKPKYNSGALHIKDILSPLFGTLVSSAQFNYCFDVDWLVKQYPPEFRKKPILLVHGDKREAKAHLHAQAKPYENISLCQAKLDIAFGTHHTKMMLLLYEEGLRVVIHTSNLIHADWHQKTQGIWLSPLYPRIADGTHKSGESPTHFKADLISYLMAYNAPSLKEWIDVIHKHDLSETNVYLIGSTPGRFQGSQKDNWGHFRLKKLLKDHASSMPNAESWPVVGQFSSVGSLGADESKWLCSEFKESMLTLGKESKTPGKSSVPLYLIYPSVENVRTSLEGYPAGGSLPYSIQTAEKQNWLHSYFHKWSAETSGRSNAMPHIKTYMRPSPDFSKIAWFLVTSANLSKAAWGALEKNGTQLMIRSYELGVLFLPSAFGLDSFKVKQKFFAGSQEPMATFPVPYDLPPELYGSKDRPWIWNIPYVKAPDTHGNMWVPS
#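 Tdp1 1 nM final; 15 min RT w/ cpd; substrate 15 nM, 5 min; beads 10 ug/ml, 10 min; AlphaScreen read. Neg ctrl: no enzyme.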
# Six1-Eya2 blk: Six1/Eya2 interaction inhibition; 360,000 compounds, 0.56% hits; Q15475+O00167; AlphaScreen GST-Six1/His-Eya2 binding, biochemical; active compounds read low; activity change, % (concentration not given with the values); in the data active = activity change below about -65%; inconclusive = mostly about -30% to -63%
#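 Six1/Eya2 binding was read as AlphaScreen signal after compounds were pinned into GST-Six1 plus His-tagged Eya2 (5X stock 250/500 nM) in pH 8.0 Tris/NaCl/TCEP buffer, beads added, then incubated 1 h, 37 C, dark.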
# TDP1 cell CPT: growth inhibition of DT40 Tdp1-/-;hTDP1 cells with camptothecin (screen for TDP1 inhibitors); chicken DT40 Tdp1-/-;hTDP1 cells + 20 nM CPT, ATP luminescence, 48 h; Potency, µM (series often up to 46.2 µM), for inactives: top-dose activity change, negative = growth inhibition, hits mostly inhibitors; 420,000 compounds, 12% hits; note: potency is the fitted concentration of half-maximal effect; nearly all actives have a fitted effect of over 55% in size
#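 Cell growth measured by CellTiter-Glo luminescence after a minimum 48 h, 37 C compound exposure with 20 nM CPT in Tdp1-knockout DT40 cells stably expressing hTDP1, seeded 400/well; qHTS titration format.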
# CtBP-E1A blk: blocks the CtBP interaction with E1A; AlphaScreen GST-E1A/His-CtBP binding, 1536-well; active compounds read low; activity change, % (no concentration beside the values); 340,000 compounds, 0.49% hits; in the data active = activity change below about -65%; inconclusive = mostly about -30% to -63%
#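 AlphaScreen with 125 nM GST-E1A and 125 nM His-CtBP (5X stocks) in Tris pH 8.0, 300 mM NaCl, BSA, Tween 20, TCEP. Compounds preincubated 2 h at 37 deg C, then glutathione donor/nickel acceptor beads added for 1 h at 37 deg C in dark.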
# DT40 TDP1 no CPT: qHTS for Inhibitors of human tyrosyl-DNA phosphodiesterase 1 (TDP1): qHTS in cells in absence of CPT. DT40 Tdp1-/- hTDP1 cells, no CPT, ATP luminescence, 48 h. Potency, µM (doses to about 46.2 µM), for inactives: at the top dose activity change, negative = growth inhibition, hits mostly inhibitors. 420,000 compounds, 15% hits; note: potency is the fitted concentration of half-maximal effect; nearly all actives have a fitted effect of over 55% in size
#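 Cells were dispensed at 400 per well, compounds added by pin tool, plates incubated ≥48 hr at 37 °C, then CellTiter-Glo added for 30 min at room temperature before luminescence reading. Line: DT40 Tdp1-/- complemented with hTDP1; camptothecin omitted.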
# IL1B secr inh: inhibitors of inflammasome signaling (IL-1 beta secretion). 360,000 compounds, 4.7% hits. THP-1 LPS/ATP IL-1B secretion, AlphaLISA, 16 h; active compounds read low. AID 743279. activity change, % at 57.5 µM; in the data active = activity change below about -50%; inconclusive = mostly about -30% to -49%
#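 Secreted IL-1B measured by AlphaLISA bead assay after 16 h compound exposure of THP-1 cells; compounds (final up to 57.5 uM) added 1 h before LPS (250 ng/mL) and ATP (1.25 mM) stimulation; lower signal means less secretion.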
# * marks the source's active call; other numbers are inactive results; i = inactive; ? = inconclusive; / = no result shown; [ ] = remark or other dose. This is a sample that favours compounds with a hit; in the whole collection about 18% have one here. Unless noted, calls come from the whole dose curve; as a rule, active = well fitted curve in the direction sought with a large enough effect; inconclusive = small, poorly fitted or top-dose-only effect, or another doubt; inactive = no such curve, though single readings can be large; an effect the other way counts as inactive or inconclusive. % is set by controls: 0 for no effect and ±100 for the full control effect.
SMILES,TDP1 inh,Six1-Eya2 blk,TDP1 cell CPT,CtBP-E1A blk,DT40 TDP1 no CPT,IL1B secr inh
Cc1ccc(Cl)cc1N1CCN(c2cccc[n+]2C)CC1,11%,0,?,0,26µM*,-11
CC(=O)Nc1ccc(S(=O)(=O)NCCc2csc3nc(-c4cccc(C)c4)nn23)cc1,0%,/,?,/,21µM*,/
NC[C@@H]1O[C@H](O[C@@H]2[C@H](O[C@@H]3O[C@H](CO)[C@@H](O)[C@@H]3O)[C@@H](O)[C@@H](N)C[C@H]2N)[C@@H](N)[C@H](O)[C@@H]1O,5%[56.1 µM],/,/,/,/,/
COc1ccc(/C=C(\NC(=O)c2ccccc2)C(=O)N/N=C/c2cccnc2)cc1,9%,-2,8%,/,3%,-9
COc1ccc(NC(=O)CNC(=O)c2ccc([N+](=O)[O-])cc2)cc1,11%,-1,7%,8,13%,16
CC(=O)Nc1cccc(NC(=O)/C=C/c2ccc(S(=O)(=O)N3CCOCC3)cc2)c1,3%,7,?,-26,-25%,?
COc1cc(NC(=S)NC(=O)c2ccc(C)cc2C)ccc1NC(=O)c1cccs1,-8%,-7,?,-2,?,25
Cc1cc(C(=O)c2ccccc2)cc(C)c1O,/,-86*,-3%,-23,-2%,5
COc1ccccc1CNC(=O)CCNC(=O)C1CCN(S(=O)(=O)c2ccccc2)CC1,2%,3,-19%,6,10%,21
CCOc1ccc(NC(=O)Cn2cc(C(=O)c3ccc(CC)cc3)c(=O)c3cc(OC)c(OC)cc32)cc1,6%,/,-4%,/,?,/
Cc1cc(OC(=O)c2ccco2)c(Sc2ccccc2[N+](=O)[O-])c(=O)o1,0%,-17,?,-7,18µM*,7
CCN(C(=O)COC(=O)c1ccc(OCc2c(C)noc2C)cc1)c1ccccc1,2%,11,?,3,13µM*,-17
Cc1ccc(-c2nn(-c3ccccc3)cc2C=C2C(=O)CC(C)(C)CC2=O)cc1,4%,6,15µM*,7,?,-30
Cc1ccccc1CS(=O)(=O)c1cnc2ccccc2n1,0%,6,?,-2,29µM*,-119*
Cc1cccc(NC(=O)C(Cc2ccccc2)n2cccc2)c1C (stereo unspecified),6%,/,16µM*,/,15µM*,/
Cn1c(SCC(=O)NCc2ccc(F)cc2)ncc(C(=O)Nc2ccccc2)c1=O,-15%,24,?,3,?,30
O=C(Nc1ccc(F)c(Cl)c1)C1CCN(c2ncnc3c2nc2n3CCCCC2)CC1,2%,-14,?,-18,18µM*,-20
CC(C)n1cc(CN2CCCC(C(=O)Nc3ccccc3Oc3cccnc3)C2)cn1 (stereo unspecified),-6%[56.1 µM],9,-3%,5,-12%,1
CC(C)C[C@H]1CN([C@@H](CC(C)C)CN2CCC[C@H]2CN2C(=O)C(=O)NC[C@@H]2Cc2ccc(O)cc2)C(=O)C(=O)N1CC1CCCCC1,/,-3,?,1,29µM*,30
COc1ccc(CCNc2ncnc3[nH]ncc23)cc1OC,3%,-12,15µM*,-1,15µM*,4
O=C(c1cccs1)N1C[C@@H](O)[C@H](n2cc(-c3ccc(F)cc3)nn2)C[C@@H]1c1ccc(Cl)cc1,/,-2,?,4,23µM*,-18
COc1ccc(CC(N)c2csc(NC(=O)c3cc(C(C)(C)C)nn3Cc3ccccc3)n2)cc1 (stereo unspecified),/,-10,5.8µM*,-10,4.6µM*,-78*
CCCN(C/C=C/I)C1CCc2cccc(O)c2C1 (stereo unspecified),-2%,/,?,/,15µM*,/
COc1ccc(C(=O)Nc2ccccc2-c2nnn(CC(=O)NCc3ccco3)n2)cc1,4%,-2,-23%,1,-14%,-17
CCn1cc(C(=O)O)c(=O)c2cc(F)c(N/N=C/c3ccccc3)cc21,3%,?,?,-74*,13µM*,0
SMILES,TDP1 inh,Six1-Eya2 blk,TDP1 cell CPT,CtBP-E1A blk,DT40 TDP1 no CPT,IL1B secr inh
O=C(O)C1=NOC(CNc2ncc(C(F)(F)F)cc2Cl)C1 (stereo unspecified),-1%,0,25%,7,-1%,12
COc1cc(-c2csc(C)n2)ccc1O,-2%,-1,-24%,0,-5%,7
Cc1ccc(NC(=O)C2=CC(c3ccc(C)cc3)=NS(=O)(=O)N2C)cc1,/,-16,?,-7,?,19
COc1cc(C#N)ccc1OCC(=O)Nc1cccc(S(=O)(=O)N2CCCC2)c1,5%,-13,?,/,?,0
CC(=O)N1CCCc2ccc(NS(=O)(=O)c3cccc(Cl)c3)cc21,6%,/,-1%,/,-28%,/
CN1CCc2c(sc(NC(=O)C3COc4ccccc4O3)c2C(N)=O)C1 (stereo unspecified),6%,-1,?,0,?,0
CC(=O)Nc1cc(-c2ccc(N(C)C)cc2)cn2c(-c3ccc(F)c(Cl)c3)cnc12,/,-17,18µM*,-28,15µM*,-17
S=C(Nc1ccccc1)Nc1cccc(Cl)c1Cl,2%,16,4%,-3,-2%,1
C=CCN1C(c2ccccc2)=CS/C1=C(/C#N)c1nnc(N2CCOCC2)n1-c1ccccc1,0%,-3,18µM*,/,15µM*,-7
CCOc1ccc(CC(=O)NCC(=O)NCc2cc(=O)n(C)c(=O)n2C)cc1,/,-2,6%,-3,0%,3
COc1ccc(Br)cc1C(=O)Nc1nc2ccc(F)cc2s1,3%,/,-5%,/,-8%,/
Cc1cccc(NCCC(=O)c2ccc([N+](=O)[O-])cc2)c1C,-5%,?,4.6µM*,-21,?,5
COc1cccc(NC(=O)C2C3C=CC4(O3)C2C(=O)N(CCCN2CCCCC2)C4C(=O)NC2CCCCC2)c1 (stereo unspecified),-14%,-11,18%,0,?,-4
CCCC(=O)NC(c1ccccc1Cl)c1ccc2cccnc2c1O (stereo unspecified),/,-85*,3.3µM*,?,5.2µM*,108
NS(=O)(=O)c1ccc(NC(=S)NCc2ccc(F)cc2)cc1,3%,-4,-12%,7,-16%,31
